# Compounds with a hit are over-represented: about 21% of the library has one in this group of screens.
# DT40 TDP1 no CPT: qHTS for Inhibitors of human tyrosyl-DNA phosphodiesterase 1 (TDP1): qHTS in cells in absence of CPT; AID 686978, 2013; DT40 Tdp1-/- hTDP1 cells, no CPT, ATP luminescence, 48 h; Potency, µM (highest dose often 46.2 µM), most hits filed as inhibitors; 420,000 compounds, 15% hits; note: nearly all actives have a fitted effect of over 55% in size
#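 Stably hTDP1-transfected Tdp1-null chicken DT40 cells were treated with library compounds minus camptothecin and grown for at least 48 hr at 37 °C, after which cellular ATP was quantified by luminescence.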
# ELG1 DNA repair: blocks ELG1-dependent DNA repair in HEK293T cells | 330,000 compounds, 2.3% hits | Potency, µM (top dose mostly 46.1 µM), hits mostly inhibitors | HEK293T ELG1-luciferase reporter, luminescence, 16 h; DNA damage induced by 5-fluorouridine; note: nearly all actives have a fitted effect of over 55% in size
#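 Overnight (16 hr) co-exposure of 2,000 cells/well to 5-fluorouridine and compound at 37 °C preceded detection. Luciferase was quantified via ONE-Glo luminescence; loss of signal denotes inhibition.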
# Gal4-VP16 FLuc: counter-screen for ROR gamma inhibitors: Gal4-VP16 reporter | AID 2546 | Potency, µM (highest dose often 53.6 µM), hits mostly inhibitors | Drosophila S2 Gal4-VP16 UAS-luciferase, luminescence, 20 h | 310,000 compounds, 3.5% hits;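 note: Gal4-VP16 expression switched on by copper sulfate through the metallothionein promoter; nearly all actives have a fitted effect of over 50% in size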
# IL-1B inflam inh: inflammasome signaling inhibition, IL-1 beta readout; THP-1 LPS/ATP IL-1B secretion, AlphaLISA, 16 h; hits give low values; activity change, % at 57.5 µM; 360,000 compounds, 4.7% hits; in the data active = activity change below about -50%; inconclusive = mostly about -30% to -49%
#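 Secreted IL-1B measured by AlphaLISA bead assay after 16 h compound exposure of THP-1 cells; compounds (final up to 57.5 uM) added 1 h before LPS (250 ng/mL) and ATP (1.25 mM) stimulation; lower signal means less secretion.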
# TDP1 cell CPT: growth inhibition of DT40 Tdp1-/-;hTDP1 cells with camptothecin (screen for TDP1 inhibitors); 420,000 compounds, 12% hits; AID 686979; Potency, µM (series often up to 46.2 µM), usual class: inhibitors; chicken DT40 Tdp1-/-;hTDP1 cells + 20 nM CPT, ATP luminescence, 48 h; note: nearly all actives have a fitted effect of over 55% in size
#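 Chicken DT40 Tdp1-/- cells stably complemented with human TDP1 were seeded at 400 cells/well in medium containing 20 nM camptothecin, exposed to pin-transferred compounds, and grown at 37 °C for at least 48 hr. Viability was read as ATP luminescence.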
# RORg inh: ROR gamma (mouse) transcription inhibition; 310,000 compounds, 5.4% hits; P51450; Potency, µM (series often up to 53.6 µM), actives largely listed as inhibitors; Drosophila S2 Gal4-RORgamma UAS-luciferase reporter, 20 h; AID 2551; note: nearly all actives have a fitted effect of over 60% in size
# Target sequence (P51450 whole entry, looked up, the tested form may be a part): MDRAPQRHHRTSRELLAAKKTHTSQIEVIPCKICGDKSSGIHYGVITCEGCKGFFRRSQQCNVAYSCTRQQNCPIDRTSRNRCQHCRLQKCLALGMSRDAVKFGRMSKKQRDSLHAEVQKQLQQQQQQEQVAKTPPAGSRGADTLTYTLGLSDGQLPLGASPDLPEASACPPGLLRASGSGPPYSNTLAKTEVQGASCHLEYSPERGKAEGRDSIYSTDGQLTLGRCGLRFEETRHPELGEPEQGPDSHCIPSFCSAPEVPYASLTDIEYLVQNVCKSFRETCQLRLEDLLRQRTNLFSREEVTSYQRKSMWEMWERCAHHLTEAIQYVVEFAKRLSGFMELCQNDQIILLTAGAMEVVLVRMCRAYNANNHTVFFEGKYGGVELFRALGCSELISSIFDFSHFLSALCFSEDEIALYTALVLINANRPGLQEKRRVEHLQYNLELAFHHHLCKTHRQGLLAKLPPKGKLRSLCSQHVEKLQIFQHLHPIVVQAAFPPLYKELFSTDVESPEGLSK
#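 Luminescence from a UAS-regulated Photinus luciferase reporter in stably transfected Drosophila Schneider cells is measured; decreased signal marks ROR gamma inhibition. Fusion expression is induced by 700 uM copper sulfate for 20 hr.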
# A number is an active result; 0 = inactive; ? = inconclusive; - = no result shown; ! = not active in a repeat; [ ] = dose if it differs, or a comment. Unless noted, calls come from the whole dose curve; as a rule, active = well fitted curve in the direction sought with a large enough effect; inconclusive = small, poorly fitted or top-dose-only effect, or another doubt; inactive = no such curve, though single readings can be large; an effect the other way counts as inactive or inconclusive.
SMILES,DT40 TDP1 no CPT,ELG1 DNA repair,Gal4-VP16 FLuc,IL-1B inflam inh,TDP1 cell CPT,RORg inh
CCC(=O)Nc1ccc(-c2ccc(N3CCN(C)CC3)nn2)cc1,0,?,0,0,0,0
COC(=O)C1=C(c2ccccc2)C[C@@H]2CC[C@H]1N2C(=O)NCc1ccc(C(F)(F)F)cc1,?,-,-,0,?,-
CC(C)(C)C(=O)OC1=CN(Cc2ccccc2)S(=O)(=O)c2ccccc21,?,-,-,-,0,-
COC(=O)C1=C(c2cccc(OCc3ccccc3)c2)C[C@@H]2CC[C@H]1N2C(=O)NCCN1CCOCC1,?,0,-,0,16µM,-
O=C(c1ccc(Cl)cc1)C1CCCN(Cc2ccc3nonc3c2)C1 (stereo unspecified),?,0,0,0,16µM,?
CCCCN(C(=O)Oc1ccccc1)C1CCS(=O)(=O)C1 (stereo unspecified),0,0,0,0,0,?
COC(=O)[C@@H](Cc1ccccc1)N(Cc1ccccc1)S(=O)(=O)N(Cc1ccccc1)[C@H](Cc1ccccc1)C(=O)OC,10µM!,?,-,0,23.1µM,-
Cc1c(C(=O)Nc2ccccc2Cl)oc2ccc(S(=O)(=O)N3CCCCC3)cc12,16µM,-,-,-,21µM,-
CC12CN3CCN(C1)CC(C)(C3)C2=NO,0,0,0,0,0,0
FCCN(CCF)c1cccc(Cl)c1,0,0,0,0,0,0
COc1ccc(CCCc2nnc(SCC(=O)Nc3ccc(C)c(C)c3)o2)cc1,?,0,0,0,?,0
O=C(NC1CCCCC1)Oc1cc2oc(=O)sc2cc1Cl,14.6µM,0,0,0,0,0
O=C(NCC1=C(c2cccc3ccccc23)C[C@@H]2CC[C@H]1N2Cc1ccco1)c1cccnc1,?,-,-,0,?,-
Cc1[nH]nc2ccc(-c3cncc(OC[C@@H](N)Cc4c[nH]c5ccccc45)c3)cc12,0.581µM,-,-,-104.3,0.581µM,-
COC(=O)C1=C(c2cccc3c2S(=O)(=O)c2ccccc2-3)C[C@@H]2CC[C@H]1N2C(=O)N1CCOCC1,?,0,-,0,23µM,-
Cc1nn(Cc2ccccc2)c(C)c1C(=O)NCc1ccccc1,0,0,0,0,0,0
O=C(NCC1=C(c2cccc3ccccc23)C[C@@H]2CC[C@H]1N2Cc1ccco1)c1cccs1,14.6µM,-,-,0,?,-
C[C@H]1CN([C@@H](C)CO)C(=O)c2cccc(NC(=O)c3ccc(-c4nccs4)cc3)c2O[C@@H]1CN(C)C(=O)Nc1cccc2ccccc12,14.6µM,?,-,0,25.9µM,-
COc1cccc(N2CCN(C(=O)C3CCCN(S(=O)(=O)c4ccc5c(c4)oc(=O)n5C)C3)CC2)c1 (stereo unspecified),14.6µM,?,0,0,18.4µM,?
Cc1ccc(-c2c(C)n3c4c(=O)n(C)c(=O)n(C)c4nc3n2CCO)cc1,0.184µM,-,-,-,0.259µM,-
O=c1ccc2cc(OC3OC(CO)C(O)C(O)C3O)c(O)cc2o1 (stereo unspecified),0,-,0,-,?,?
Cc1cc(-n2c(/C=C/c3cccs3)nc3ccccc3c2=O)ccc1Br,23.1µM,-,-,-,14.6µM,-
Cn1cc(C(=O)NCc2ccccc2)c2ccccc21,0,0,0,0,?,0
COc1ccccc1N1CCN(S(=O)(=O)CCNC(=O)CCCc2ccccc2)CC1,21µM,?,-,0,?,-
Cc1cc(=O)oc2c1c(C)nn2-c1nn[nH]n1,?,0,0,0,20.6µM,0
SMILES,DT40 TDP1 no CPT,ELG1 DNA repair,Gal4-VP16 FLuc,IL-1B inflam inh,TDP1 cell CPT,RORg inh
COc1ccc(-n2c(O)c(/C(C)=N/N3CCCCCC3)c(=O)[nH]c2=O)cc1,0,0,0,0,0,0
CC1CCC(C(C)C)C(OC(=O)c2ccccc2N)C1 (stereo unspecified),?,-,?,-,?,0
COC(=O)C1=C(c2ccc(-c3ccccc3)c(F)c2)C[C@@H]2CC[C@H]1N2C(=O)NCc1cccc2ccccc12,23.1µM,0,-,0,23.1µM,-
O=c1[nH]c2ccccc2n1C1CCN(Cc2ccc(-c3nc4ccccc4nc3-c3ccccc3)cc2)CC1,15µM,-,-,0,12µM,-
CC(C)(C)NC[C@H](O)c1cc(Cl)c(N)c(Cl)c1,-,-,0,-,-,0
CCOc1ccc(C(=O)Nc2nnc(S(=O)(=O)N(C)Cc3ccco3)s2)cc1,0,?,0,0,0,0
CCOC(=O)C1=C(N)Oc2cc(C)oc(=O)c2C12C(=O)N1c3c(cccc32)C(C)CC1(C)C (stereo unspecified),0,-,0,0,0,0
O=C1NC(=O)C2(CCN(c3ccccc3)CC2)C(=O)N1,0,-,-,0,0,-
O=[N+]([O-])c1ccc2c3c(cccc13)CC2,-,-,0,-,-,0
CN(CC(=O)Nc1cccc(F)c1)CC(=O)Nc1cccc(S(=O)(=O)N(C)c2ccccc2)c1,23.1µM,-,-,-78.8,23.1µM,-
O=C(CN1C(=O)c2ccccc2C1=O)N1CCN(c2nnc(-c3ccccc3)c3ccccc23)CC1,?,0,0,0,0,0
COc1cccc(CN2CCN(Cc3cccc(F)c3)CC2)c1,0,0,0,0,0,0
COC(=O)C1=C(c2ccc(F)cc2OCc2ccccc2)C[C@@H]2CC[C@H]1N2C(=O)NCCN1CCOCC1,?,0,-,0,0,-
COc1ccc(OC)c2c1CCC1NCCOC21 (stereo unspecified),0,0,0,0,0,0
CNS(=O)(=O)c1cc(NC(=O)c2cccc3cccnc23)ccc1C,20.6µM,0,0,?,23.1µM,0
OC(c1ccc(F)cc1)(c1ccc(F)cc1)[C@@H]1CCCN1,16µM,0,0,0,?,0
NCC(=O)c1ccc2ccccc2c1,0,-,-,-,0,-
CC1=C(C)CN2CC(C#N)=C(N)C2C1 (stereo unspecified),?,-,-,0,?,-
O=C(c1cc(C(=O)NCc2ccccc2)c(=O)n(Cc2ccccc2)c1)c1cc(Br)ccc1O,25.9µM,?,0,0,?,0
FC(F)(F)c1nc(N2CCN(c3ccccc3)CC2)nc2c1CCCCC2,18.4µM,0,-,0,?,0[0.365 µM]
O=c1oc2ccccc2c(O)c1Cc1c(O)c2ccccc2oc1=O,0,-,0,-,0,0
Cc1ccc(-n2c(C)nc3ccccc3c2=O)c(C)c1,16.4µM,0,0,0,?,0
CN1[C@H](CC(=O)c2ccccc2)CCC[C@H]1C[C@@H](O)c1ccccc1,0,-,0,-,0,0
CC=C(CC)C1(CCC)C(=O)NC(=S)NC1=O,0,-,-,0,0,-
CC(C)C(=O)Nc1ccc(C(=O)NCc2cccnc2)cc1,?,0,0,0,?,0
Cn1c(CCCC(=O)O)nc2cc(N(CCCl)CCCl)ccc21,19µM,-,0,-,?,0
O=C(CI)c1ccc(Cl)cc1,0,-,-,-,0,-

# Screens (PubChem)
